Measured values reported in the supplement of paper PMC9897528.

Each molecule was assayed on Scedosporium aurantiacum CBS 136046 (assay: growth inhibition relative to DMSO control (OD600); higher = more antifungal activity, active = 80 or more; extreme values may be limits of the assay). Conditions: 5 µM; 72 h; 37 °C.
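Further: conidia screened in RPMI 1640 medium under 5% CO2, growth read by spectrophotometer, medium with 0.5% DMSO serving as the untreated reference.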

Growth inhibition, inactive:
NC[C@H]1OB(O)c2c(OCCCO)cccc21 34.1%
CCN(CC)CCCC(C)Nc1ccnc2cc(Cl)ccc12 (stereo not drawn) 21.6%
CCOc1ccc(C(=O)NCCc2ccccc2)cc1 33.4%
CCNC(=O)Nc1cc2c(-c3ccnc(C)c3)ccc(CNC(=O)OC)c2cn1 13.3%
CCC[C@H](NC(=O)[C@@H]1[C@H]2CCC[C@H]2CN1C(=O)[C@@H](NC(=O)[C@@H](NC(=O)c1cnccn1)C1CCCCC1)C(C)(C)C)C(=O)C(=O)NC1CC1 4.34%
COC1CC2CCC(C)C(O)(O2)C(=O)C(=O)N2CCCCC2C(=O)OC(C(C)CC2CCC(OCCO)C(OC)C2)CC(=O)C(C)/C=C(\C)C(O)C(OC)C(=O)C(C)CC(C)/C=C/C=C/C=C/1C (stereo not drawn) 10.9%
N=C(N)NCCCCC(=O)Nc1cc(C(F)(F)F)cc(NC(=O)c2cc(C(=O)Nc3cc(C(F)(F)F)cc(NC(=O)CCCCNC(=N)N)c3O[C@@H]3CCNC3)ncn2)c1O[C@@H]1CCNC1 37.1%
Nc1nc(Nc2ccc3nc(-c4ccc(F)cc4)cc(N)c3c2)cc(-c2ccccc2)n1 17.1%
Cn1cncc1[C@@](N)(c1ccc(Cl)cc1)c1ccc2c(c1)c(-c1cccc(Cl)c1)cc(=O)n2C 11.3%
CC[C@H]1OC(=O)[C@H](C)[C@@H](O[C@H]2C[C@@](C)(OC)[C@@H](O)[C@H](C)O2)[C@H](C)[C@@H](O[C@@H]2O[C@H](C)C[C@H](N(C)C)[C@H]2O)[C@](C)(O)C[C@@H](C)C(=O)[C@H](C)[C@@H](O)[C@]1(C)O 0.273%
CC(C)(C)NC(=O)[C@@H]1CN(Cc2cnc3occc3c2)CCN1C[C@@H](O)C[C@@H](Cc1ccccc1)C(=O)N[C@H]1c2ccccc2C[C@H]1O 1.85%
O=C1NC(=S)N/C1=C\c1cc(Br)cc(Br)c1O 12.6%
Cc1ccc(N2CCC(CCOc3ccc(S(C)(=O)=O)cc3)CC2)nn1 24.5%
O=[N+]([O-])c1cn2c(n1)OC[C@@H](OCc1ccc(OC(F)(F)F)cc1)C2 11.2%
Cc1c(F)cccc1NC(=O)Nc1ccc(Cl)c(S(=O)(=O)[C@H]2CCCNC2)c1O 4.56%
CCOC(=O)N1CCN(c2ccc(Cl)cc2)CC1 10.6%
N[C@@H]1CN(c2c(F)cc3c(=O)c(C(=O)O)cn([C@@H]4C[C@@H]4F)c3c2Cl)CC12CC2 7.35%
NC(=O)c1cnccn1 1.73%
O=C(NN1C(=O)[C@@H]2[C@@H]3C=C[C@@H]([C@H]4C[C@@H]34)[C@@H]2C1=O)c1ccc(C(F)(F)F)cc1 6.47%
CCCCCCCCCN1C[C@@H](O)[C@H](O)[C@@H](O)[C@@H]1CO 13.7%
O=S(=O)(Nc1ccc(O)cc1)c1cccc2cccnc12 13.2%
CCOCc1nc2c(N)nc3ccccc3c2n1CC(C)(C)O 14.6%
CC(C)(C)NC(=O)[C@@H]1C[C@@H]2CCCC[C@@H]2CN1C[C@@H](O)[C@H](Cc1ccccc1)NC(=O)[C@H](CC(N)=O)NC(=O)c1ccc2ccccc2n1 15%
OC1O[C@H](CSc2ccc(F)cc2)[C@@H](O)[C@H]1O (stereo partly drawn) 16.7%
COC(=O)Nc1nc2cc([S+]([O-])c3ccccc3)ccc2[nH]1 (stereo not drawn) 0.624%
C[C@H](c1cccc2ccccc12)N(C)Cc1ccccc1 14.5%
CCc1c(O)nc2ccc(F)cc2c1OCC1CCC1 23.8%
O=C(CCc1ccc2c(c1)OCO2)NCc1ccc(-c2ccccc2F)cc1 28.3%
O=C(O)C[C@H]1CC[C@H](c2ccc(-c3ccc(Nc4ccc(C(F)(F)F)nc4)cn3)cc2)CC1 12.5%
CC(C)Oc1ccc(-n2cnc3cc(/C=C\c4ccc(C(C)(C)O)cc4)ccc32)cc1 28.5%
Cn1cc(NC(=O)c2cc(NC(=O)c3ccc(/C=C/c4cnc5ccccc5c4)cc3)cn2C)cc1C(=O)NCCN1CCOCC1 0%
CN(C)CCCOc1ccc(-c2ccc3ncc4c(c3c2)n(C2CCOCC2)c(=O)n4C)cn1 3.43%
CCc1ccc(C2CC(C(F)(F)F)n3ncc(C(=O)NCc4ccc(OC)cc4)c3N2)cc1 (stereo not drawn) 34.5%
O=C(Nc1ccc(-c2ccccc2)cc1)C1=C(O)C(Cc2ccccc2)OC1=O (stereo not drawn) 45.3%
Fc1ccc2c(/C=C/c3nnn[nH]3)c[nH]c2c1 4.45%
Cc1c[nH]c(=O)nc1NCc1ccccc1 10.8%
[N-]=[N+]=N[C@H]1C[C@H](n2ccc(=O)[nH]c2=O)O[C@@H]1CO 11.7%

Growth inhibition, active:
CCCCC(CC)CNC(=N)NC(=N)NCCCCCCNC(=N)NC(=N)NCC(CC)CCCC (stereo not drawn) 85%
